In PubChem BioAssay (Tox21):
Inconclusive results are not listed. Calls of active or inactive are those of the source. The call rests on the fitted dose curve; in most records, active means well fitted inhibition curve with a large enough effect in the repeat runs; inconclusive means weak or mixed curves, or effect the other way; inactive means no such curve, though single readings can be large or run the other way.

target: Nuclear receptor ROR-gamma (Homo sapiens) (UniProt P51449); assay: qHTS assay to identify small molecule antagonists of the retinoid-related orphan receptor gamma (ROR-gamma) signaling pathway (AID 1159521; further: top concentration of the series differs between compounds; nearly all actives have a fitted effect of over 50% in size); settings: Tet-on RORgamma CHO cells, RORE-luciferase, 16 h; series mostly up to 92.4 µM
Text: U.S. Tox21 Program National Center for Advancing Translational Sciences [NCATS] NIH Chemical Genomics Center [NCGC] U.S. Environmental Protection Agency [EPA] National Institutes of Environmental Health Sciences [NIEHS] National Toxicology Program [NTP] U.S. Food and Drug Administration [FDA] Tox21 Assay Overview: Nuclear steroid hormone receptors are involved in many biological processes including inflammatory responses, cell proliferation, and apoptosis. Environmental factors or compounds disrupting these nuclear receptor pathways and gene expression may promote susceptibility to immunotoxicants and autoimmune diseases. One important group of these expression factors are the retinoid-related orphan receptors. To assess compounds that may interfere with the retinoid-related orphan receptor gamma (ROR-gamma) transcription factor, a cell-based luciferase assay was used. The CHO cell-based assay utilizes a TET-inducible ROR expression factor and ROR response element-LUC reporter gene. Reporter gene activity was induced using Doxycycline Hyclate and measured after 16 hr incubation. Tet-on ROR gamma CHO cells were used to screen against the Tox21 10K compound library for ROR gamma antagonists by quantification of decreased reporter gene activity in terms of decreased luminescence.
Tox21 Assay Protocol Summary: Tet-on ROR gamma CHO cells were dispensed at 1,000 cells in 4 uL of culture medium per well into white wall/solid bottom 1536-well plates using a Multidrop Combi (Thermo Scientific, Waltham, MA) dispenser. Following incubation at 37 C and 5% CO2 for 4 hr, 23 nL of compounds dissolved in DMSO, positive controls or DMSO only were transferred by a Pintool station (Kalypsys, San Diego, CA) and after 2 hr incubation at 37 C, one ul of 1 uM (final concentration) of Doxycycline Hyclate was added to all the wells by using a Flying Reagent Dispenser (FRD) (Aurora Discovery, San Diego, CA). After 16 hr incubation at 37 C and 5% CO2, 5 uL of ONE-Glo reagent (Promega Corporation, Madison, WI) was added to each assay plate using FRD. After 30 min incubation at room temperature, luminescence was quantified on a ViewLux plate reader (Perkin Elmer, Waltham, MA).

SMILES | outcome
O=C(c1ccc2c(c1)C(=O)OC2=O)c1ccc2c(c1)C(=O)OC2=O | inactive
Cc1ccc2c(c1)c1c3n2CCNC3CCC1 (stereo not given) | inactive
CC(C)(C)NCCO | inactive
CCCCC[Si](OCC)(OCC)OCC | inactive
NC(=O)NC(=O)Cc1ccccc1 | inactive
Cc1nc(C)nc(N2C[C@@H](C)N(c3ccnc([C@@H](C)O)n3)[C@@H](C)C2)n1 | inactive
CCCCCCCCCCCCOC(C)=O | inactive
O=C(/C=C/c1ccccc1)NCCO | inactive
CC(=O)OC[C@H]1O[C@@H](OC(C)=O)[C@H](OC(C)=O)[C@@H]1OC(C)=O | inactive
Cc1cccc(Nc2ccncc2S(=O)(=O)NC(=O)NC(C)C)c1 | inactive
O=S(=O)(O)c1cc(O)ccc1O | inactive
O=C1OC(=O)c2cc(Oc3ccc4c(c3)C(=O)OC4=O)ccc21 | inactive
CCCCCCCCCCC | inactive
CCS(=O)(=O)CCn1c([N+](=O)[O-])cnc1C | inactive
C[C@@H]1C[C@H]2[C@@H]3C[C@H](F)C4=CC(=O)C=C[C@]4(C)[C@@]3(F)[C@@H](O)C[C@]2(C)[C@@]1(O)C(=O)CO | inactive
CC(C)CCCCCCOC(=O)C1CCCCC1C(=O)OCCCCCCC(C)C (stereo not given) | inactive
CCOC(=O)C(C)(C)C | inactive
O=C(O)C(=O)Nc1cccc(-c2nn[nH]n2)c1 | inactive
CC(=O)N(CC(O)CO)c1c(I)c(C(=O)NCC(O)CO)c(I)c(C(=O)NCC(O)CO)c1I (stereo not given) | inactive
CCN(CC)C(=O)C1CN2CCc3cc(OC)c(OC)cc3C2CC1OC(C)=O (stereo not given) | inactive

SMILES | outcome
CCCCCCCC[Si](OCC)(OCC)OCC | inactive
COc1cccc2sc(N)nc12 | inactive
CCCCC(CC)CNC(=O)CC(C)OC(=O)CCC(=O)O (stereo not given) | inactive
N#CCCOCCOCCC#N | inactive
CCC(CO)CO | inactive
C=CC(C)(O)CC/C=C(\C)CC (stereo not given) | inactive
Nc1cc(Cl)cc(S(=O)(=O)O)c1O | inactive
CC(C)C(=O)c1ccccc1 | inactive
CCN(CCC#N)c1ccccc1 | inactive
CC(=O)OCCCc1ccccc1 | inactive
Nc1ccc(C(=O)OCC(O)CO)cc1 (stereo not given) | inactive
CC(C)CCCC(C)CC=O (stereo not given) | inactive
C[C@H]1O[C@H](O[C@H]2[C@H](O)[C@@H](O)[C@@H](O[C@H]3[C@H](O)[C@@H](O)[C@H](O)O[C@@H]3CO)O[C@@H]2CO)[C@H](O)[C@@H](O)[C@@H]1N[C@H]1C=C(CO)[C@@H](O)[C@H](O)[C@H]1O | inactive
CC(=O)OC(C(=O)c1ccccc1)c1ccccc1 (stereo not given) | inactive
C=C(C)C(=O)OC | inactive
Nc1ccc(S(=O)(=O)Nc2ccccn2)cc1 | inactive
C1=C\CC/C=C\CC/1 | inactive
CC(C)(c1ccc(Oc2ccc3c(c2)C(=O)OC3=O)cc1)c1ccc(Oc2ccc3c(c2)C(=O)OC3=O)cc1 | inactive
Cc1cc(C)cc([N+](=O)[O-])c1 | inactive
Nc1cc(C(=O)O)ccc1Cl | inactive
